# Experimental data from the supplement of paper PMC10338343.
# ± gives the standard deviation. In all, about 6,600 sequences were measured (“pre-steady-state target cleavage rate”: median about 0.07, highest 2% from about 0.72 on). The sample as a whole holds a higher share of the highest values than the screen did.
# Tested on: MIWI (PIWIL1) piRISC loaded with Kctd7 piRNA (30 nt)
# Assay: pre-steady-state target cleavage rate (min^-1); MIWI and MILI are mouse PIWI proteins and EfPiwi is from a freshwater sponge; tags in brackets are library labels; higher = faster piRNA-guided slicing of the target
# Conditions: guide: Kctd7 piRNA 5'p-UGUUAAUCUCUCAGAGAAGGUGACAGUGAU; auxiliary factor: 500 nM mouse GTSF1
# Experimental: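 Cleave-'n-Seq: a library of target RNAs (target site embedded in constant flanks, ACAGCATTCCGCGTTAGTGATATCCG... 5' flank; DNA-blocked outside the site) at 0.1 nM was incubated with 1 nM active mouse MILI or MIWI piRISC (synthetic 5'-monophosphorylated piRNA guide) with or without 500 nM mouse GTSF1 at 33 °C for 1 min to 16 h. Uncleaved targets were sequenced and normalised to non-target controls, and the pooled three trials were fitted to a burst-and-steady-state model to give the pre-steady-state cleavage rate (min^-1; k3 is constrained to at most 1e-4). Sequence is the target site only; target names encode pairing extent (gX:gY) and contiguous / 1-mismatch / 2-mismatch / bulge geometry. Fits with R² ≤ 0 are excluded.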
row,Sequence,pre-steady-state target cleavage rate
1,UACACUGACACCUUCUCUGUGAGAUUAACA,0.181 ± 0.019
2,UAGUGACACACCUUCUCAGAGUGAUUAACA,0.00558 ± 0.0037
3,UUCACUGUCACCUUCUCUGAGGGAUUAACA,0.51 ± 0.024
4,AUCUCUGUCACCUUCUCUGAGAGAUUAACA,0.713 ± 0.032
5,UACACCGUCACCUUCUCUGAGAGAUUAACA,0.78 ± 0.04
6,AUCACUGUCACCUUGUCUGAGAGUUUAACA,0.745 ± 0.15
7,UAGACUGUCUCCUUCUCUGAGAGAUUAACA,0.662 ± 0.04
8,UACACAGUCACCAUCUCUGAGAGAUUAACA,0.833 ± 0.045
9,UAGUGACAGUCCUUCUCAGAGAGUUUAACA,0.0044 ± 0.0027
10,UACACUGUCACCUUGUCUGAGAGAUUAACA,0.355 ± 0.042
11,AACACUGUCACCUUCUCUGAGAGAUAUUGA,0.0742 ± 0.021
12,UAGUGUGUCACGUUCUCUGAGAGAAUAACA,0.19 ± 0.037
13,AUCUGAGUCACCUUCUCUGAGAGAUUAACA,0.652 ± 0.053
14,UAGACAGUGACCUUCUCUGAGAGAUUAACA,0.554 ± 0.033
15,UACUACUGUCACCUUCUCUGAGAGAUUAACA,0.694 ± 0.032
16,UAGUGACAGACCCUUCUCUGAGAGAUUAACA,0.0893 ± 0.016
17,UUCACUGUCACCAUCUCUGAGAGAUUAACA,0.738 ± 0.029
18,UAGUGACUCACGUUCUCUGAGAGAUUUUGA,< 0.0001
19,UAGUGACAGACCUUACUCUGAGAGAUUAACA,0.0198 ± 0.0041
20,AUCACUUGUCACCUUCUCUGAGAGAUUAACA,0.754 ± 0.12
21,UAGUGUGUCGACCUUCUCUGAGAGAUUAACA,0.155 ± 0.017
22,UUCACACUCACCUUCUCUGAGAGAUUUUGA,0.0972 ± 0.024
23,UACACUGUCACCUUCACUGUGAGAUUAACA,0.116 ± 0.015
24,UUCACUGUCUCGUUCUCUGAGAGAUUAACA,0.631 ± 0.035
25,UACACAGUCACGUUCUCUGAGAGAUUAACA,0.679 ± 0.035

row,Sequence,pre-steady-state target cleavage rate
1,UUCACUGUCACCUUCUCUGAGAGAAAAUGA,0.0429 ± 0.015
2,UAGUCUGACACCUUGUCUGAGAGAUUAACA,0.164 ± 0.022
3,UAGUCUGUCACCUUCUCUGAGUGAUUUACA,0.0221 ± 0.0058
4,UUCACUGUCACCUUCUCUGAGAGUUUUACA,0.559 ± 0.12
5,UAGUGACAGUCCUUCCUCUGAGAGAUUAACA,0.27 ± 0.027
6,AACACUGUCACCUUCUCUGAGAGAUUAACA,0.746 ± 0.03
7,UCCACUGUCACCUUCUCUGAGAGAUUAACA,0.68 ± 0.028
8,AUCACUGUCACCUUGCUCUGAGAGAUUAACA,1.1 ± 0.18
9,UUCACUGGCACCUUCUCUGAGAGAUUAACA,0.728 ± 0.15
10,UACACGGUCACCUUCUCUGAGAGAUUAACA,0.593 ± 0.027
11,UAGAGAGUCACCUUCUCUGAGAGAUUAACA,0.797 ± 0.035
12,UACACUGUCACCUGCUCUGAGAGAUUAACA,0.571 ± 0.03
13,AUCUCUGUCACCAUCUCUGAGAGAUUAACA,0.633 ± 0.03
14,UUCACUGUACCUUCUCUGAGAGAUUAACA,0.712 ± 0.036
15,UAGUGACUCACCUUCUCUGAUAGAUUAACA,0.778 ± 0.035
16,UACCCUGUCACCUUCUCUGAGAGAUUAACA,0.638 ± 0.034
17,UUGACUGUCACCAUCUCUGAGAGAUUAACA,0.756 ± 0.044
18,AUCACUGUUACCUUCUCUGAGAGAUUAACA,0.553 ± 0.033
19,UAGUGAGUGACCUUCUCAGAGAGAUUAACA,0.226 ± 0.026
20,UAGACUGUCACCUACUCUGAGAGUUUAACA,0.147 ± 0.023
21,UAGUGUGUCACCUUCUCUGAGAGAGUAACA,0.394 ± 0.046
22,UAGUGACACACCAACUCUGAGAGAUUAACA,0.0222 ± 0.0043
23,UACUCUGUCACCUUCUCUGAGAGAUUAACA,0.663 ± 0.03
24,UAGUCUGUCACCUUGUCUGAGAGAUUUACA,0.25 ± 0.045
25,UUCUCUGUGACCUUCUCUGAGAGAUUAACA,0.491 ± 0.023

row,Sequence,pre-steady-state target cleavage rate
1,UAGACUGUCACUUCUCUGAGAGAUUAACA,0.466 ± 0.041
2,UACACUGUCACCUUCUCUGAGAGUUUAUCA,0.137 ± 0.041
3,UAGACCUGUCACCUUCUCUGAGAGAUUAACA,0.652 ± 0.043
4,AUCACUGUCACCUUCACUGAGACAUUAACA,0.252 ± 0.024
5,UAGUGUGUCACCUUCUCUGACUCAUUUUGA,0.0047 ± 0.0045
6,UUCACUGUCUCCUUCUCUGAGAGAUUAACA,0.685 ± 0.036
7,AUCACUGUCACCUUGACUGAGAGAUUUUGA,0.839 ± 0.22
8,AUCACUGUCACCAUCUCUGAGAGAUUAACA,0.795 ± 0.048
9,AUCACUGUCACCUUCUUCUGAGAGAUUAACA,0.212 ± 0.046
10,UAGACUGUCACCUUCUCUGAGAGAUUAACA [g2:g27:cont:t1A],0.805 ± 0.05
11,UAGACUGUCACGCUUCUCUGAGAGAUUAACA,0.563 ± 0.029
12,UAGUGACAGUCCUUCUCUGAGAGAUAAUCA,0.00284 ± 0.0022
13,AUGACUGUCACCUUCUCUGAGAGAUUAAGA,0.205 ± 0.028
14,UUCAACUGUCACCUUCUCUGAGAGAUUAACA,0.733 ± 0.039
15,UAGUCUGUCACCUUUUCUGAGAGAUUAACA,0.542 ± 0.029
16,UAGUCUGUGACCUUCUGUGAGAGAUUAACA,0.399 ± 0.028
17,UUCACUGUCACCUUCUCUCUGAGAUUAACA,0.0263 ± 0.0076
18,UUCACUGUCACCUUCUCUGAGAGAUUAACA [g2:g29:cont:t1A],0.717 ± 0.03
19,AUCACUGUCACCUAGACUGAGAGAUUAAGA,0.0119 ± 0.0058
20,UACACUGUCACCUUCUGAGAGAGAUUUUGA,0.0616 ± 0.019
21,AUACACUGUCACCUUCUCUGAGAGAUUAACA,0.752 ± 0.05
22,UACACUGUCACCUUCUCUGUCAGAUUAACA,0.0245 ± 0.008
23,UUCACUGUCACGUUCUCUGAGAGAUUAACA,0.681 ± 0.035
24,UAGUGACAGACCUUCCUCUGAGAGAUUAACA,0.0189 ± 0.004
25,UAGUGACUCUGCUUCUCUGAGAGAUUAACA,0.00843 ± 0.0019

row,Sequence,pre-steady-state target cleavage rate
1,AUCACUGUCACCUCUCUCUGAGAGAUUAACA,0.515 ± 0.031
2,UAGACUGUACCUUCUCUGAGAGAUUAACA,0.572 ± 0.044
3,UUCACUGUCAGGUUCUCUGAGAGAUUAUGA,0.0127 ± 0.003
4,UACACUGUCACCUUCUCUGAGAGAUGUAACA,0.386 ± 0.051
5,AUCACUGUCACCUUCUCUGAGAGAUUAACC [g2:g30:cont:t1C],0.387 ± 0.032
6,UAGUGUGUCACCUUCUCUGAAGAGAUUAACA,0.00762 ± 0.0051
7,UAGUGAGUCACCUUCUCUGAGUCUUUAAGA,0.00546 ± 0.0039
8,UAGUCUGUCACCUUCUCUGAGAGAUUAACA [g2:g26:cont:t1A],0.631 ± 0.026
9,UAGACUCACACCUUCUCUGAGAGAUUAUGA,0.0733 ± 0.015
10,UAGUCUGGUCACCUUCUCUGAGAGAUUAACA,0.749 ± 0.046
11,UUCACCUGUCACCUUCUCUGAGAGAUUAACA,0.73 ± 0.033
12,UAGACUGUCACCUUUUCUGAGAGAUUAACA,0.732 ± 0.034
13,UAGUGACUCACCUUCUCUGAGUGAUAAACA,0.0392 ± 0.007
14,UAGACUGUCUGGUUCUCUGAGAGAUUAUGA,< 0.0001
15,AUCGACUGUCACCUUCUCUGAGAGAUUAACA,0.821 ± 0.059
16,UUCACUGUCACCUUCUCCUGAGAGAUUAACA,0.795 ± 0.21
17,AUCACUGUCACGUUCACUGAGAGAUUAACA,0.44 ± 0.025
18,UAGACUGUCACCUUCUCUCUGAGAUUAACA,0.0118 ± 0.0026
19,UAGUGACUCACCUUCUCUGAGUGAUUAACA,0.0244 ± 0.0052
20,UACACUGUCACCUUGUCUGAGAGAUUUUGA,1.02 ± 0.24
21,UACACUGUUCACCUUCUCUGAGAGAUUAACA,0.614 ± 0.025
22,UUCAUCUGUCACCUUCUCUGAGAGAUUAACA,0.706 ± 0.03
23,UACACUGUCACCGUUCUCUGAGAGAUUAACA,0.586 ± 0.03
24,UAGUGAGUCACCUUCUCUGAGAGAUUAUGA,0.088 ± 0.019
25,UAGUCAGUCACCAUCUCUGAGAGAUUAACA,0.706 ± 0.04
